Records with an inconclusive call do not appear. A call without a number means that no potency is given here. Unmarked numbers belong to inactive results. The source made the active and inactive calls. Calls follow the shape of the dose curve; as a rule, active = well fitted curve in the direction sought with a large enough effect; inconclusive = small, poorly fitted or top-dose-only effect, or another doubt; inactive = no such curve, though single readings can be large; an effect the other way counts as inactive or inconclusive.

Test system in the first assay: not listed separately
Nature of the assay: P-glycoprotein substrates identified in KB-8-5-11 adenocarcinoma cell line, qHTS therapeutic library screen (AID 1346987). Also: nearly all actives have a fitted effect of over 65% in size. To be noted: KB-8-5-11 (P-gp overexpressing) viability, CellTiter-Glo, 72 h; series mostly up to 44.5 µM. In a few lines: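 KB-8-5-11: colchicine-selected sub-line of KB-3-1 over-expressing P-gp; assay medium lacked colchicine. 72 h drug exposure at 37 degree C, CellTiter-Glo.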
As to `O=C(OCC(O)CO[C@@H]1O[C@H](C(=O)O)[C@@H](O)[C@H](O)[C@H]1O)c1ccccc1` (stereo not given in full), the Potency entry was “inactive”.
As for `CC(=O)OC1CCC2(C)C(CCC3(C)C2CC=C2C4CC(C)(C)CCC4(C)CCC23C)C1(C)C(=O)O` (stereo not given), the Potency entry was “inactive”.
In the case of `C/C=C(\C)C1C(C)=CC2CCC(OS(=O)(=O)O)C(C)C2C1/C=C/C=C/C(=O)O` (stereo not given), the Potency entry was “inactive”.
Still for that read-out and setting: the same measure for `CN1CCN(c2nc(-c3ccc(C(=O)NC4(C(=O)NCC#N)CCCCC4)cc3)cs2)CC1`: “inactive”.
On to `CC(C)=CC[C@H]1O[C@]2(O)C([C@H]3CCC4[C@@]5(C)CC[C@H](O[C@@H]6O[C@H](CO)[C@H](O)[C@H](O[C@@H]7O[C@H](CO)[C@@H](O)[C@H](O)[C@H]7O)[C@H]6O[C@@H]6O[C@@H](C)[C@H](O)[C@@H](O)[C@H]6O)C(C)(C)C5CC[C@@]4(C)[C@]3(C)[C@H]2O)[C@@]1(C)O` (stereo not given in full), for which the activity change, negative = cytotoxicity was 9.26% [at 9.29 µM].
Take `COc1cc2c(cc1O)C(c1ccc(O)cc1)C(C)C(C)C2` (stereo not given): the Potency entry was “inactive”.
Turning to `Cc1sc(C)c(C(=O)NC2(c3ccc(C(=O)O)cc3)CC2)c1Cc1ccc(C(F)(F)F)cc1`, the Potency result is “inactive”.
Same read-out and setting: the entry for `Cc1c(Cc2ccc3ccccc3n2)c2cc(F)ccc2n1CC(=O)O` is “inactive”; for `COc1c2ccoc2nc2c(OC)c(O[C@@H]3O[C@@H](C)[C@H](O)[C@@H](O[C@@H]4O[C@H](CO)[C@@H](O)[C@H](O)[C@H]4O)[C@H]3OC(C)=O)ccc12` it is “inactive”; for `C=C(C)[C@H]1CC[C@]2(C(=O)O)CC[C@]3(C)C(CCC4[C@@]5(C)CCC(=O)C(C)(C)C5CC[C@]43C)C12` (stereo not given in full) it is “inactive”.

The test system of a further assay is Zika virus NS2B-NS3 protease (unlinked complex). Briefly: Primary screen GU Rhodamine qHTS for Zika virus inhibitors: Unlinked NS2B-NS3 protease assay (AID 1347159). Also: nearly all actives have a fitted effect of over 60% in size. Also: potency is read from the fitted curve at half-maximal effect. To be noted: Recombinant ZIKV NS2B-NS3 protease, Rhodamine110 substrate fluorescence; series mostly up to 107 µM. Put shortly:
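Noncovalent NS2B hydrophilic domain–NS3 protease domain complex (25 nM) preincubated 15 min at room temperature with compounds (up to 114 microM) in 10 mM Tris-HCl pH 8.0, 0.01% Tween 20; 1.5 microM Rhodamine110 substrate added, fluorescence change over 15 min fitted to Hill equation.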
For orientation: In qHTS, concentration-response curves come from the screen itself.
In the case of `C=CC(C)(O)CC/C=C(\C)COC1O[C@H](CO)[C@@H](O)[C@H](O)[C@H]1O` (stereo not given in full), the Potency was 12.6 µM (active).
The same measure, in the same setting: the entry for `COc1cc(C(=O)OC[C@@]2(O)CO[C@@H](O[C@H]3[C@H](Oc4ccc(O)cc4)O[C@H](CO)[C@@H](O)[C@@H]3O)[C@@H]2O)cc(OC)c1O` is “inactive”.
Turning to `C[C@]12CCC[C@](C)(C(=O)O)C1[C@@H](O)[C@@H](O)C13CC(CCC12)C(CO)(O[C@@H]1O[C@H](CO)[C@@H](O)[C@H](O)[C@H]1O)C3` (stereo not given in full), the Potency entry was “inactive”.
As to `C[C@@H]1C(=O)O[C@H]2[C@H]1CC[C@@]1(C)C(=O)C=C[C@@](C)(O)[C@H]21`, the Potency entry is “inactive”.
For `CC1(C(=O)O)CCCC2(C)C3CC4C5CC3(CCC12)CC45C` (stereo not given), the Potency was 10 µM (active).
On the same count and under the same terms, the same measure for `CC(=O)NCC1CN(c2ccc(-c3ccc(CNCc4cn[nH]n4)cc3)c(F)c2)C(=O)O1` (stereo not given): “inactive”; for `C=Cc1ccc(O[C@@H]2O[C@H](CO[C@@H]3O[C@@H](C)[C@H](O)[C@@H](O)[C@H]3O)[C@@H](O)[C@H](O)[C@H]2O)cc1`: “inactive”; for `COc1cccc(C)c1C(=O)O[C@@H]1C[C@H](O[C@H]2[C@H](O)C[C@H](O[C@@H]3CCC[C@H]4[C@H]3C=C[C@@H]3CCCC/C=C/[C@H]5C=C(C(=O)O)[C@@H](C)C[C@@]56OC(=O)C(=C6O)OC(=O)[C@@]34C)O[C@@H]2C)O[C@H](C)[C@H]1O`: “inactive”.
As to `CC(=O)OCC(Cc1ccccc1)NC(=O)C(Cc1ccccc1)NC(=O)c1ccccc1` (stereo not given), the Potency entry was “inactive”.
Regarding `Cc1cc(O[C@@H]2O[C@H](COC(=O)CC(=O)O)[C@@H](O)[C@H](O)[C@H]2O)c(C(C)C)cc1O`, the Potency result was “inactive”.
Same read-out and setting: the entry for `CC1=C2C3OC(=O)C(C)C3(O)CCC2(C)CCC1` (stereo not given) is “inactive”; for `c1cc(-c2cc(C3CCNCC3)[nH]n2)ccn1` it is “inactive”; for `C=C1CCC2[C@@](C)(C(=O)O)CCC[C@@]2(C)[C@@H]1CCc1ccoc1` (stereo not given in full) it is 10 µM (active).
The same measure, in the same setting: the entry for `C/C=C1/[C@H](O[C@@H]2O[C@H](CO)[C@@H](O)[C@H](O)[C@H]2O)OC=C(C(=O)OC)[C@H]1CC(=O)OCCc1ccc(O)c(O)c1` is “inactive”; for `CC1CCC2C(C(=O)O)=CC3(O)CC(C)(C)CC123` (stereo not given) it is “inactive”; for `Nc1c(-c2ccccc2)nc(Cl)c2c(O)n[nH]c(=O)c12` it is “inactive”.
Still for that read-out and setting: the same measure for `C[C@]1(OC(=O)/C=C/c2ccc(O)cc2)C[C@@H](O)[C@]2(O)C=CO[C@@H](O[C@@H]3O[C@H](CO)[C@@H](O)[C@H](O)[C@H]3O)C12` (stereo not given in full): “inactive”; for `CC1(C)C[C@H]2C=C(C=O)[C@]3(C(=O)O)C[C@]3(C)[C@H]2C1`: 22.4 µM (active); for `C=C1CCC[C@]2(C)CC[C@@](O)(C(=C)C(=O)O)C[C@@H]12`: 11.2 µM (active).
Take `CC(/C=C/C=C(\C)C(=O)O[C@@H]1O[C@H](CO[C@@H]2O[C@H](CO)[C@@H](O)[C@H](O)[C@H]2O)[C@@H](O)[C@H](O)[C@H]1O)=C\C=C\C=C(C)\C=C\C=C(/C)C(=O)O[C@@H]1C[C@](O)(C(=O)O)C[C@@H](O)[C@H]1OC(=O)/C=C/c1ccc(O)c(O)c1`: the Potency is 1.78 µM (active).

Values taken from PubChem BioAssay (NCATS).
